Results published in the OligoGym collection.
Also: reference of the scale not given here.

What follows are sequences tested against SIRPD (assay: pooled miR-30 sensor sort-seq; sequence = guide strand). Conditions: shRNA.
TGAACCACAAGACAGGTCCATT was tested, and the sensor-assay potency score (higher = more potent) was -1.29. TTGTAGATTAATTTCCGGTTTG gave a sensor-assay potency score (higher = more potent) of -0.577. TTGAACCACAAGACAGGTCCAT was tested, and the sensor-assay potency score (higher = more potent) was -0.0742. In the case of ATTTATTGTACGATCAAGCTGG, the sensor-assay potency score (higher = more potent) is reported as 0.545. TTACTCTGGGAAAGTTACCTTG showed a sensor-assay potency score (higher = more potent) of -0.709.

The sequences below were run against SIRT4 in the same assay as above. Conditions: shRNA.
TTGTGCACAAAATCAACCTTGT gave a sensor-assay potency score (higher = more potent) of 0.469. TTCTTTTACACGCTTGTGCACA was tested, and the sensor-assay potency score (higher = more potent) was -0.806. With TATTGCAATCGGGAGCTTCTTC the sensor-assay potency score (higher = more potent) was -0.488. Sequence ATGTTCAGTATTGCAATCGGGA has a sensor-assay potency score (higher = more potent) of -1.33. For ATACCTGCAAGGATGATCCCAC, the sensor-assay potency score (higher = more potent) was 0.445. TTTTTCTGACCTGTAGTCTGGT gave a sensor-assay potency score (higher = more potent) of 0.35. In the case of TTTCTGACCTGTAGTCTGGTAT, the sensor-assay potency score (higher = more potent) is reported as -0.224. TTTTCTGACCTGTAGTCTGGTA was tested, and the sensor-assay potency score (higher = more potent) was -0.377. TTTTGCTGACCTGAAAGTCAAC was tested, and the sensor-assay potency score (higher = more potent) was -1.46. TTGAACGCAGGTTGGGACCTGA showed a sensor-assay potency score (higher = more potent) of 0.0552. For TGTAACTCTTTGACCTTCTCAG, the sensor-assay potency score (higher = more potent) was 0.0606.

The sequences below were run against SIRT7 in the same assay as above. Conditions: shRNA.
TAACGCTTCTCCCTTTCTGAAG was tested, and the sensor-assay potency score (higher = more potent) was -1.56. With TTGGTCATGCACCAGAGGCGTG the sensor-assay potency score (higher = more potent) was -1.42. For TTCAATGTACATGTTCCCGTGG, the sensor-assay potency score (higher = more potent) was 0.307. TTCTGAAGCAGTGTCCACACTC gave a sensor-assay potency score (higher = more potent) of -0.449. TTCTGCACAGCGACTTCCGACT was tested, and the sensor-assay potency score (higher = more potent) was -1.07. TTCTTTAGAACCTTCAGGCTGG was tested, and the sensor-assay potency score (higher = more potent) was 0.828. With TGAAGCAGTGTCCACACTCCAT the sensor-assay potency score (higher = more potent) was -1.07. For TGGGTACTTCTTTAGAACCTTC, the sensor-assay potency score (higher = more potent) was -0.762. For ATGACGTCATCACACTTCCCAT, the sensor-assay potency score (higher = more potent) was -1.31. In the case of TCCGTCACATCGAACACCCGCA, the sensor-assay potency score (higher = more potent) is reported as -0.639. TTCTTCACCAGCACGCAGGGGA gave a sensor-assay potency score (higher = more potent) of -0.0799. With TAGACGACCAAGTATTTGGCGT the sensor-assay potency score (higher = more potent) was -0.403.

The sequences below were run against SIX1 in the same assay as above. Conditions: shRNA.
With AACAACTCCAGAAACAAGCTGC the sensor-assay potency score (higher = more potent) was -0.198. With TTAAGCTTGAGATCGCTGTTGG the sensor-assay potency score (higher = more potent) was 0.117. TACAAGTGTCCCTAGTCGCTGC was tested, and the sensor-assay potency score (higher = more potent) was 0.379. TTCTATTTACAAGTGTCCCTAG gave a sensor-assay potency score (higher = more potent) of 0.0217. Sequence TTTATGCGCAAACAACTCCAGA has a sensor-assay potency score (higher = more potent) of -1.43. ATATTTGTGAAAGTCCACCATT was tested, and the sensor-assay potency score (higher = more potent) was -0.953. TTCTGAGCTGGACATGAGCGGC gave a sensor-assay potency score (higher = more potent) of -1.35. TTCTTGTGCAGGTGGTCGCAGG was tested, and the sensor-assay potency score (higher = more potent) was -1.02. In the case of TTGTTTTCGGTGTTCTCCCTTT, the sensor-assay potency score (higher = more potent) is reported as -0.196. TTCTCCTTGAAGCAGTAGCTGG showed a sensor-assay potency score (higher = more potent) of -1.4. With TTTCTATTTACAAGTGTCCCTA the sensor-assay potency score (higher = more potent) was -0.676. Work on TTGAGTACGCTCTCGTTCTTGT yielded a sensor-assay potency score (higher = more potent) of -0.00831.
